According to the supplement of paper PMC9262897, “Low-cost anti-mycobacterial drug discovery using engineered E. coli” (Nature Communications, 2022):
Where a name gives a salt, the structure may show the parent alone. ± gives the standard deviation of the averaged measurements.

test system: E. coli TESEC Alr+ wild-type control; test: growth (OD600 after 10 h); higher = more growth (less inhibition); settings: compound 0.1 mM; raw OD600 reference: median of DMSO wells 0.49, cell-free background 0.052
Method: (§1)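 TESEC Mtb Alr E. coli (ΔaraC ΔtolC ΔentC Δalr ΔdadX, arabinose-inducible Mtb Alr) or the Alr+ wild-type control strain, grown in defined M9-fructose medium without D-alanine in 96-well plates with Prestwick library compounds at 0.1 mM and 1% DMSO. Low Alr induction is 0.1 µM arabinose and high induction is 10 mM arabinose.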

SMILES | growth
COc1ccc([C@@H]2Sc3ccccc3N(CCN(C)C)C(=O)[C@@H]2OC(C)=O)cc1 [Diltiazem hydrochloride] | 0.476 ± 0.011
CC(=O)N[C@@H](CC(=O)N[C@@H](CCC(=O)O)C(=O)O)C(=O)O [Spaglumic acid] | 0.522 ± 0.037
Cc1ccnc(NS(=O)(=O)c2ccc(N)cc2)n1 [Sulfamerazine] | 0.515 ± 0.075
N=c1nc(N2CCCCC2)cc(N)n1O [Minoxidil] | 0.45 ± 0.038
COc1ccc2c(c1)c(CC(=O)O)c(C)n2C(=O)c1ccc(Cl)cc1 [Indomethacin] | 0.392 ± 0.0071
CN1CC2c3ccccc3Oc3ccc(Cl)cc3C2C1 (stereo unspecified) [Asenapine maleate] | 0.44 ± 0.01

test system: E. coli TESEC Mtb Alr; test: as above; settings: arabinose 100 nM; compound 0.1 mM; raw OD600 reference: median of DMSO wells 0.413, cell-free background 0.052
Method: as §1

SMILES | growth
CN1CCCC(n2nc(Cc3ccc(Cl)cc3)c3ccccc3c2=O)CC1 (stereo unspecified) [Azelastine HCl] | 0.409 ± 0.0069
COC(=O)Nc1nc2ccc(SC(C)C)cc2[nH]1 [Methiazole] | 0.427 ± 0.0091
CCCCNC(=O)NS(=O)(=O)c1ccc(C)cc1 [Tolbutamide] | 0.409 ± 0.006
CS(=O)(=O)OCCCCOS(C)(=O)=O [Busulfan] | 0.4123 ± 0.004
Fc1ccc([C@@H]2CCNC[C@H]2COc2ccc3c(c2)OCO3)cc1 [Paroxetine Hydrochloride] | 0.384 ± 0.0066
CC1(C)O[C@@H]2C[C@H]3[C@@H]4C[C@H](F)C5=CC(=O)C=C[C@]5(C)[C@H]4[C@@H](O)C[C@]3(C)[C@]2(C(=O)CO)O1 [Flunisolide] | 0.4 ± 0.0095
CNCCc1ccccn1 [Betahistine mesylate] | 0.408 ± 0.014
CC(C(=O)O)c1ccc(C(=O)c2cccs2)cc1 (stereo unspecified) [Suprofen] | 0.382 ± 0.01
CCCCCCCCNC(C)C(O)c1ccc(SC(C)C)cc1 (stereo unspecified) [Suloctidil] | 0.0587 ± 0.0041
CCCc1cc(C(N)=S)ccn1 [Prothionamide] | 0.414 ± 0.013
CCC[C@@H]1C[C@@H](C(=O)N[C@@H]([C@H]2O[C@H](SC)[C@H](O)[C@@H](O)[C@H]2O)[C@@H](C)O)N(C)C1 [Lincomycin hydrochloride] | 0.443 ± 0.0099
C[C@]12CC[C@@H]3c4ccc(O)cc4C[C@@H](CCCCCCCCC[S+]([O-])CCCC(F)(F)C(F)(F)F)[C@H]3[C@@H]1CC[C@@H]2O (stereo partly specified) [Fulvestrant] | 0.413 ± 0.03
CN(C)CCCSC(=N)N [Dimaprit dihydrochloride] | 0.406 ± 0.015
CN1CCN(c2c(F)cc3c(=O)c(C(=O)O)cn4c3c2SCC4)CC1 [Rufloxacin] | 0.0582 ± 0.0019
CC(=O)OCC(=O)[C@@]1(OC(C)=O)[C@@H](C)C[C@H]2[C@@H]3C[C@H](F)C4=CC(=O)C=C[C@]4(C)[C@@]3(F)[C@@H](O)C[C@@]21C [Diflorasone Diacetate] | 0.394 ± 0.014
CS(=O)(=O)c1ccc([C@@H](O)[C@@H](CO)NC(=O)C(Cl)Cl)cc1 [Thiamphenicol] | 0.301 ± 0.012
CSc1nc2cc(Cl)c(Oc3cccc(Cl)c3Cl)cc2[nH]1 [Triclabendazole] | 0.0864 ± 0.011
CC(C)(CO)C(O)C(=O)NCCCO (stereo unspecified) [Panthenol (D)] | 0.406 ± 0.011
Cc1onc(-c2ccccc2Cl)c1C(=O)N[C@@H]1C(=O)N2[C@@H]1SC(C)(C)[C@@H]2C(=O)O [Cloxacillin sodium salt] | 0.417 ± 0.0066
OCCN(CCO)c1nc(N2CCCCC2)c2nc(N(CCO)CCO)nc(N3CCCCC3)c2n1 [Dipyridamole] | 0.068 ± 0.006

SMILES | growth
CN(C)CCN(Cc1ccc(Cl)cc1)c1ccccn1 [Chloropyramine hydrochloride] | 0.399 ± 0.0085
CCCCOC(=O)c1ccc(N)cc1 [Butamben] | 0.36 ± 0.026
Nc1c(Br)cc(Br)cc1CN[C@H]1CC[C@H](O)CC1 [Ambroxol hydrochloride] | 0.406 ± 0.0096
C[C@]12CC[C@@H]3c4ccc(OS(=O)(=O)O)cc4CC[C@H]3[C@@H]1CCC2=O [Estropipate] | 0.41 ± 0.0049
CC(NCCC(c1ccccc1)c1ccccc1)c1ccccc1 (stereo unspecified) [Fendiline hydrochloride] | 0.4097 ± 0.0034
C[C@@H]1C[C@H]2[C@@H]3C[C@H](F)C4=CC(=O)C=C[C@]4(C)[C@@]3(F)[C@@H](O)C[C@]2(C)[C@@]1(O)C(=O)COC(=O)C(C)(C)C [Flumethasone pivalate] | 0.43 ± 0.025
COc1cc(C(=O)NC2CCCNC2)cc(OC)c1OC (stereo unspecified) [Troxipide] | 0.402 ± 0.014
COCCc1ccc(OCC(O)CNC(C)C)cc1 (racemic) [Metoprolol-(+,-) (+)-tartrate salt] | 0.399 ± 0.008
CC(Oc1c(Cl)cccc1Cl)C1=NCCN1 (stereo unspecified) [Lofexidine] | 0.406 ± 0.0098
N#CC(c1ccc(Cl)cc1)c1c(Cl)cc(-n2ncc(=O)[nH]c2=O)cc1Cl (stereo unspecified) [Diclazuril] | 0.0632 ± 0.00095
Cc1cc(C(C)(C)CC(C)(C)C)ccc1OCCOCC[N+](C)(C)Cc1ccccc1 [Methyl benzethonium chloride] | 0.0556 ± 0.0023
CC(=O)CC(c1ccc([N+](=O)[O-])cc1)c1c(O)c2ccccc2oc1=O (stereo unspecified) [Acenocoumarol] | 0.395 ± 0.011
COCC1=C(C(=O)OC(C)OC(=O)OC(C)C)N2C(=O)[C@@H](NC(=O)/C(=N\OC)c3csc(N)n3)[C@H]2SC1 (stereo partly specified) [Cefpodoxime proxetil] | 0.0545 ± 0.0063
CC(=O)OCC(=O)[C@@]12OC(C)(C)O[C@@H]1C[C@H]1[C@@H]3C[C@H](F)C4=CC(=O)C=C[C@]4(C)[C@@]3(F)[C@@H](O)C[C@@]12C [Fluocinonide] | 0.432 ± 0.041
COc1ccc([C@@H]2Sc3ccccc3N(CCN(C)C)C(=O)[C@@H]2OC(C)=O)cc1 [Diltiazem hydrochloride] | 0.413 ± 0.0022
CC(=O)N[C@@H](CC(=O)N[C@@H](CCC(=O)O)C(=O)O)C(=O)O [Spaglumic acid] | 0.434 ± 0.0089
Cc1ccnc(NS(=O)(=O)c2ccc(N)cc2)n1 [Sulfamerazine] | 0.42 ± 0.0052
N=c1nc(N2CCCCC2)cc(N)n1O [Minoxidil] | 0.406 ± 0.0072
COc1ccc2c(c1)c(CC(=O)O)c(C)n2C(=O)c1ccc(Cl)cc1 [Indomethacin] | 0.366 ± 0.032
CN1CC2c3ccccc3Oc3ccc(Cl)cc3C2C1 (stereo unspecified) [Asenapine maleate] | 0.417 ± 0.0072
